The text below walks through data of the supplement of paper PMC8387472.

Structures can show the parent of a compound that is named as a salt. ± gives the standard deviation of the averaged measurements.

For this test, the system named is mESC LDLR-Dup GFP reporter (SpCas9 MH-deletion repair). In words: fraction of GFP+ cells relative to DMSO control (fold change); higher = more MH-deletion repair to in-frame LDLR (or more editing). To be noted: 2 µM; 7 days post-transfection.
Regarding `C[C@H](Oc1cc(-c2cnn(C3CCNCC3)c2)cnc1N)c1c(Cl)ccc(F)c1Cl` [(S)-crizotinib], the “fraction of GFP+ cells” value came out at 0.94 ± 0.18.
For `CC(C)(O)C1CCC(C)(C2C(O)CC3(C)C4CC(O)C5C(C)(C)C(O)CCC56CC46CCC23C)O1` (centres undefined) [Cyclogalegenol], the “fraction of GFP+ cells” value was found to be 0.875 ± 0.24.
As to `CCCCCCCCC/C(=C\C1=C(C)C(=O)C(OC)=C(OC)C1=O)C(=O)O`, the “fraction of GFP+ cells” value worked out at 1.19 ± 0.5.
The figure for `CCCCCOC(=O)Nc1nc(=O)n([C@@H]2O[C@H](C)[C@@H](O)[C@H]2O)cc1F` [Capecitabine] is 0.922 ± 0.39; for `Nc1nc2n[nH]nc2c(=O)[nH]1` [Azaguanine-8] it is 1.43 ± 0.23.
Turning to `Cc1cccc(Nc2cc(Cl)nc(SCC(=O)O)n2)c1C`, the “fraction of GFP+ cells” value turned out to be 1.56 ± 0.58.
Regarding `CC(N)C12CC3CC(CC(C3)C1)C2` (centres undefined) [Rimantadine Hydrochloride], the “fraction of GFP+ cells” value was determined as 0.701 ± 0.034.
With `CCn1cc(C(=O)O)c(=O)c2cc(F)c(N3CCNCC3)nc21` [Enoxacin], the “fraction of GFP+ cells” value is 1.04 ± 0.096.
As for `CCC[C@H](NC(=O)/C(C#N)=C/c1cccc(Br)n1)c1ccccc1` [Degrasyn (WP1130)], the figure is 0.638 ± 0.12; as for `CCCC(CCC)C(=O)O` [Valproic acid sodium salt (Sodium valproate)], 0.849 ± 0.18; as for `CC1=C(/C=C/C(C)=C/C=C/C(C)=C/C(=O)O)C(C)(C)CCC1` [Tretinoin], 0.923 ± 0.026.
Consider `O=C(O)c1cn(C2CC2)c2cc(N3CCNCC3)c(F)cc2c1=O` [Ciprofloxacin], for which the “fraction of GFP+ cells” value stood at 1.01 ± 0.28.
As for `CCn1cc(C(=O)O)c(=O)c2cc(F)c(N3CCN(C)CC3)cc21` [Pefloxacin Mesylate Dihydrate], the figure is 1.13 ± 0.09; as for `O=C(NCc1ccccc1)c1csc(Nc2ccncn2)n1` [Thiazovivin], 0.987 ± 0.18.
